Laboratory results published in PubChem BioAssay AID504635 (The Scripps Research Institute Molecular Screening Center, 2011).
This is one part of the list. Calls of active or inactive are those of the source. Rule as the data show it: active = inhibition above about 18%; inactive = the rest.

Biological target: Troponin I, cardiac muscle (Homo sapiens) + Troponin T, cardiac muscle (Homo sapiens) + Troponin C, slow skeletal and cardiac muscles (Homo sapiens) (UniProt P19429+P45379+P63316)
Test: calcium desensitizers of cardiac thin filaments – biochemical, fluorescence readout, confirmation (AID 504635)
Details: reconstituted cardiac thin filaments, calcium sensitivity fluorescence; at 7.15 µM; stronger effect = higher value

| SMILES | inhibition |
| --- | --- |
| COc1cc(OC)cc(C(=O)NCC(=O)OCc2csc(-c3ccccc3)n2)c1 | 2.35% (inactive) |
| COc1cccc(CNC(=O)C(=O)NCCC2CCCCN2S(=O)(=O)c2ccc(C)cc2)c1 (stereo not given) | -4.1% (inactive) |
| Cc1ccc(NC(=O)NC2CCCCC2)cc1S(=O)(=O)N1CCOCC1 | -0.15% (inactive) |
| Cc1ccc(S(=O)(=O)N(CC(=O)Nc2cccc([N+](=O)[O-])c2)Cc2ccc(Cl)cc2)cc1 | -1.82% (inactive) |
| O=c1ccc2c(-c3ccccc3S(=O)(=O)O)c3ccc(O)c(O)c3oc-2c1O | 154% (active) |
| COC(=O)c1cccc(N(CC(=O)NCC2CCCO2)C(=O)CCC(=O)Nc2cc(C)on2)c1 (stereo not given) | -2.6% (inactive) |
| COC(=O)CCc1sc(Nc2ccc(Br)cc2)nc1-c1ccc(OC)cc1 | 1.8% (inactive) |
| C=CCNC(=O)COC(=O)c1ccccc1C(=O)N(C)C1CCCCC1 | 0.72% (inactive) |
| COc1ccc(NC(=O)CC2COc3ccccc3O2)c(OC)c1 (stereo not given) | -2.46% (inactive) |
| O=C(O)c1cccc(S(=O)(=O)Nc2ccc(O)cc2Sc2nc3ccccc3s2)c1 | -6.09% (inactive) |
| C/C(=N\NC(=O)C(N)=O)c1ccc2c(c1)OCCO2 | -2.4% (inactive) |
| CCCCn1c(=O)c(C(C)=O)c(O)c2ccccc21 | -4.91% (inactive) |
| Cc1cccc(N(C(=O)Cc2cccs2)C(C(=O)NC2CCCC2)c2ccsc2)c1 (stereo not given) | -3.11% (inactive) |
| Cc1cc(NC(=O)CCC(=O)N(CC(=O)NCC2CCCO2)c2ccccc2)no1 (stereo not given) | -4.68% (inactive) |
| CC1CCCC(NC(=O)COC(=O)[C@@H]2CC(O)CN2S(=O)(=O)c2ccc3c(c2)OCCO3)C1C (stereo not given in full) | -1.77% (inactive) |
